PubChem BioAssay AID720724 (Broad Institute, 2013)
Measured potencies and affinities stand elsewhere. Calls of active or inactive are those of the source.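 How the source made its calls: active means signal falls with a fitted half-maximal dose at most twice the top dose, in every run; inconclusive means steady partial drop, poor fit, or runs disagree; inactive means flat, rising or too weak in every run.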

Assay: EF1alpha-driven Renilla reporter with control 3'UTR suppression – Clone20-Shn3RL cells, dual-Glo, cherry-pick, set 2, counter-screen for Shn3 3'UTR targeting project, dose response (AID 720724)

Row | SMILES | outcome
1 | CC(C)Cn1c(N)c(C(=O)COC(=O)C2Cc3ccccc3CN2S(C)(=O)=O)c(=O)n(C)c1=O (stereo not given) | inactive
2 | CNc1ccccc1C(C)(C)c1cc(-c2cccc(OC)c2)no1 | inactive
3 | COc1ccc(CNC(=O)C(c2ccc(C)cc2)N(Cc2cccs2)C(=O)c2ccc3c(c2)OCCO3)cc1 (stereo not given) | inactive
4 | CC(=O)Nc1ccc(OCC(=O)Nc2ccc(Cl)c(S(=O)(=O)N3CCOCC3)c2)cc1 | inactive
5 | CC1Cc2cc(S(=O)(=O)N3CCN(c4ccc(Cl)cc4)CC3)ccc2N1C(=O)C1CC1 (stereo not given) | inactive
6 | Fc1ccc(-n2nnnc2-c2cnc(-c3cccs3)nc2C(F)(F)F)cc1 | inactive
7 | COc1ccc(CC(=O)Nc2ccncc2Cl)cc1 | inactive
8 | O=C(Nc1nc(-c2ccccc2)cs1)C1CCCCN1S(=O)(=O)c1ccccc1 (stereo not given) | inactive
9 | Cc1c(C)c2ccc(OCC(=O)Nc3ccccn3)c(C)c2oc1=O | inactive
10 | CCOc1ccc(N(C)S(=O)(=O)c2cc(-c3cc(C)no3)ccc2C(C)C)cc1 | inactive
11 | CCn1c(C)cc(C(=O)COC(=O)c2ccccc2[N+](=O)[O-])c1C | inactive
12 | COc1ccc(NS(=O)(=O)c2ccc(OC)c(N(C)S(=O)(=O)c3ccc(Cl)cc3)c2)cc1 | inactive
13 | CCOC(=O)c1cn(CC(=O)Nc2cccc(Cl)c2C)nn1 | inactive
14 | CCSc1nnc(NC(=O)c2nc(S(=O)(=O)Cc3ccc(F)cc3)ncc2Cl)s1 | inactive
15 | O=C(CN1C(=O)c2ccccc2S1(=O)=O)c1ccc(Cl)cc1Cl | inactive
16 | CC(C)(C)C(=O)Nc1ccc(NC(=O)c2ccco2)nc1 | inactive
17 | Cc1ccc(NC(=O)c2cc(S(=O)(=O)NCCC3=CCCCC3)ccc2F)cc1F | inactive
18 | CCOC(=O)Cn1c(S(=O)(=O)Cc2ccccc2Cl)nc(-c2ccccc2)c1-c1ccccc1 | inactive

Row | SMILES | outcome
19 | Cc1onc(-c2ccccc2Cl)c1C(=O)N(C)C1CCCCC1 | inactive
20 | O=C(COC(=O)c1n[nH]c2ccccc12)Nc1ccc(S(=O)(=O)N2CCCC2)cc1 | inactive
21 | Cc1cccc(CSc2cccc3cccnc23)c1 | inactive
22 | CCN(CC)c1ccc(NC(=O)CN2C(=O)CSc3ncccc32)c(C)c1 | inactive
23 | Cc1ccc(C(=O)Nc2cnc3ccccc3c2)cc1 | inactive
24 | Cc1ccc2c(c1)nnn2C1CCN(S(=O)(=O)c2ccc(C(=O)N3C(C)CCCC3C)cc2)CC1 (stereo not given) | inactive
25 | CC(C)[C@H](NC(=O)OC(C)(C)C)c1nnc(S(=O)(=O)Cc2c(F)cccc2Cl)o1 | inactive
26 | CCn1c(CNC(=O)c2cc(OC)c(OC)c(OC)c2)cc2cc(C)ccc21 | inactive
27 | Oc1ccc(-c2n[nH]c(C(F)(F)F)c2-c2ccccc2)c(O)c1 | inactive
28 | Cc1cccc(-c2noc(CN(C(=O)C(c3ccccc3)c3ccccc3)C(C)C)n2)c1 | inactive
29 | O=C(Nc1ccc(N2CCOCC2)cc1)c1ccc(Cl)c(S(=O)(=O)N2CCCC2)c1 | inactive
30 | COc1ccc(CNC(=O)C(C)n2ccc3cc(S(=O)(=O)N4CCCCCC4)ccc32)cc1 (stereo not given) | inactive
31 | CCOC(=O)N1CCN(c2ccc(S(=O)(=O)N(Cc3ccccc3)Cc3ccccc3)cn2)CC1 | inactive
32 | COc1ccc(OCc2cccc(C(=O)O)c2)cc1 | inactive
33 | COc1ccc(-n2ncc3c(N4CCCCC4)ncnc32)cc1 | inactive
34 | CCc1ccccc1NC(=O)COC(=O)c1c(C)nsc1NC | inactive
35 | CCOC(=O)c1oc2ccc(S(=O)(=O)n3nc(-c4ccc(OC)cc4)cc3N)cc2c1C | inactive
